Screens deposited in PubChem by National Center for Advancing Translational Sciences (NCATS).
In the library only some 8% were active in any assay of this set; here they are far more common.
VP16 counter: inhibits Gal4-VP16 luciferase reporter, ROR gamma counter-screen; Drosophila S2 Gal4-VP16 UAS-luciferase, luminescence, 20 h; Potency, µM (series often up to 53.6 µM), without a hit: at the top dose activity, negative = inhibition, usual class: inhibitors; 3.5% of 310,000 active; AID 2546;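 note: Gal4-VP16 expression switched on by copper sulfate through the metallothionein promoter; potency is the fitted concentration of half-maximal effect; nearly all actives have a fitted effect of over 50% in size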
RORg inh: inhibitors of mouse ROR gamma transcriptional activity; P51450; Drosophila S2 Gal4-RORgamma UAS-luciferase reporter, 20 h; Potency, µM (doses to about 53.6 µM), for the others: at the top dose activity change, negative = inhibition, actives largely listed as inhibitors; 5.4% of 310,000 active; AID 2551; note: potency is the fitted concentration of half-maximal effect; nearly all actives have a fitted effect of over 60% in size
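ROR gamma transcriptional activity was tracked as Gal4-UAS luciferase output in stably transfected Drosophila Schneider cells, with compound added 1 hr before 700 uM copper sulfate induction and a 20 hr ambient-temperature incubation.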
TSHR antag: antagonists of human thyroid stimulating hormone receptor; TSHR-expressing cells, TSH-stimulated cAMP HTRF, 2 h; hits give low values; P16473; activity change, negative = inhibition, % at 11.5 µM; AID 504810; 0.2% of 330,000 active;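 active = activity change below a set negative limit, meaning inhibition stronger than a set level, cut at about -70% in these data; inconclusive = activity change between two set negative limits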
Target sequence (P16473 whole entry, looked up): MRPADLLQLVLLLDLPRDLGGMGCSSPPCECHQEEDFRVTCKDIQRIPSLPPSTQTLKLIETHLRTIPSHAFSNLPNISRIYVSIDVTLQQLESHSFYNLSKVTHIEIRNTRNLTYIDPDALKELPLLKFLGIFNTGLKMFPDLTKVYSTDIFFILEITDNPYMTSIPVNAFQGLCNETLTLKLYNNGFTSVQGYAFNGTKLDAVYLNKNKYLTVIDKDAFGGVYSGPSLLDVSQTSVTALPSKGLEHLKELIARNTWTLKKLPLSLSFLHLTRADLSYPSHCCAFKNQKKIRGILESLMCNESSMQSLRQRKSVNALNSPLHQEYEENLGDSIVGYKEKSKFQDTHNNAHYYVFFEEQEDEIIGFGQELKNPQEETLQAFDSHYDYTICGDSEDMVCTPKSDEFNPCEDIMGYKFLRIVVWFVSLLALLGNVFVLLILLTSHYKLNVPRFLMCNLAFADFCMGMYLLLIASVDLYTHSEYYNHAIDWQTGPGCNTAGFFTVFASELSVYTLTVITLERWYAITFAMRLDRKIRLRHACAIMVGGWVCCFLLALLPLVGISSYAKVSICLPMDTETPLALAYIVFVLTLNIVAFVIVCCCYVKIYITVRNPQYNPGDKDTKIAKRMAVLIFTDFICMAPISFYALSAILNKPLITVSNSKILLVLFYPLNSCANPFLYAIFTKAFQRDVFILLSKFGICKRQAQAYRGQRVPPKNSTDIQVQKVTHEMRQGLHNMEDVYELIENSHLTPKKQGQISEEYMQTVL
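Inhibition of cAMP made by TSHR-expressing cells under TSH stimulation (4nM final, EC80; 2 h, 37 deg C) is quantified with a one-step lysis HTRF kit, anti-cAMP cryptate versus cAMP-d2.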
FBPA coupling cs: inhibits coupling enzyme system, counter-screen for aldolase hits. coupling enzyme system counterscreen, AmpLite Red fluorescence. activity change, negative = inhibition, % at 58.2 µM, hits read low. 0.67% of 290,000 active. AID 2472; in the data active = activity change below about -30%
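Counterscreen lacking aldolase: glyceraldehyde-3-phosphate coupling-enzyme reagent preincubated 10 min at RT with compound (at 57.5 uM final), then substrate/coupling system with AmpLite Red added; fluorescence read at 525/598 nm after 20 min RT.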
ELG1 repair inh: inhibitors of ELG1-dependent DNA repair in HEK293T cells. HEK293T ELG1-luciferase reporter, luminescence, 16 h; DNA damage induced by 5-fluorouridine. Potency, µM (highest dose often 46.1 µM), for the others: top-dose activity change, negative = inhibition, actives largely listed as inhibitors. 2.3% of 330,000 active; note: potency is the fitted concentration of half-maximal effect; nearly all actives have a fitted effect of over 55% in size
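Cells (2,000 per well) received 5-fluorouridine plus test compound or DMSO and were incubated 16 hr at 37 °C, 5% CO2. Luciferase activity was read by luminescence 30 min after ONE-Glo addition; signal suppression marked inhibition of damage-induced ELG1 function.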
Numbers without * were called inactive; ? = inconclusive; . = not tested or not shown; [ ] = dose if it differs, or a comment. Unless noted, calls come from the whole dose curve; as a rule, active = well fitted curve in the direction sought with a large enough effect; inconclusive = small, poorly fitted or top-dose-only effect, or another doubt; inactive = no such curve, though single readings can be large; an effect the other way counts as inactive or inconclusive. % is set by controls: 0 for no effect and ±100 for the full control effect.

SMILES	VP16 counter	RORg inh	TSHR antag	FBPA coupling cs	ELG1 repair inh
Cc1ccc(Nc2nc(CSc3nnc(-c4cccnc4)n3-c3ccccc3C)cs2)cc1	?	5.01µM*	4.0	-1.5	-28.8%
O=C1CCCC/C1=C\Nc1ccc(O)cc1	-10.7%	31.3%	9.5	-68.0*	?
CCCOc1ccc(C2C(C(=O)/C=C/c3ccco3)=C(O)C(=O)N2CCN2CCOCC2)cc1OC (stereo not given)	2.1%	-5.0%	-2.9	-38.2*	10.1%
COc1ccc(CCNC(=O)C2CCCN(c3ncnc4c3nc3n4CCCCC3)C2)c(OC)c1 (stereo not given)	7.3%	19.1%	15.8	1.7	?
COC(=O)N/N=C\c1c(C)[nH]n(-c2ccccc2)c1=O	?	11.2µM*	-2.2	1.3	-5.7%
CCC(C(=O)NCCCN1CC(C)CC(C)C1)n1ncn2c(cc3occc32)c1=O (stereo not given)	-6.6%	-2.5%	-36.1	4.5	4.8%
C=C(CCC12O[C@H](C(=O)O)[C@@](O)(C(=O)O)[C@](C(=O)O)(O1)[C@H](OC(=O)/C=C/[C@@H](C)C[C@@H](C)CC)[C@H]2O)[C@@H](OC(C)=O)[C@H](C)Cc1ccccc1	-3.2%	-7.6%	.	6.9	.
Cc1ccc(-c2cc(-c3ccc(C)o3)nc(N)c2C#N)cc1	?	?	2.2	-5.3	?
CSc1ccc(NC(=O)Nc2cc(C)ccn2)cc1	?	8.91µM*	-5.1	1.7	?
COc1cccc(C(=O)NC2CC3CCCC(C2)N3CC(=O)Nc2ccccc2)c1 (stereo not given)	-3.4%	36.7%	-1.3	-35.7*	?
Cn1c(=O)c([N+](=O)[O-])c(-n2ccnc2)c2ccccc21	7.94µM*	?	-25.1	1.7	-3.2%
Cc1ccccc1NC(=S)NNC(=O)c1cccnc1	15.8µM*	6.31µM*	-3.8	1.3	-8.0%
N/C(=N\OC(=O)c1ccc(Cl)cc1Cl)c1ccncc1	23.6%	-11.9%	5.8	6.4	?
N#CC1(NC(=O)Cn2ncc(Cl)c(Cl)c2=O)CCCCC1	.	.	-16.0	.	5.8µM*
CCCCC(=O)N(Cc1nc2sc(C)c(C)c2c(=O)[nH]1)C1CCCC1	-14.7%	-8.5%	8.3	-4.6	20.6µM*
CN(C(=O)CSC(=O)c1ccccc1)c1ccccc1	14.8%	30.7%	-7.3	.	-4.4%
COc1ccc(NC(=O)c2cccnc2Cl)c(S(=O)(=O)N2CCOCC2)c1	-1.8%	-1.1%	0.0	0.1	0.4%
Cc1onc(-c2ccccc2)c1C(=O)NCCc1ccc(Cl)cc1	-7.3%	-14.2%	16.1	12.8	-6.4%
COc1cc(C)c(NC(=S)Nc2ccc(C)c(Cl)c2)cc1OC	?	11.2µM*	-1.3	0.2	-0.4%
Cn1cccc1/C=N/NC(=O)Cc1cccc2ccccc12	14.1µM*	?	-0.6	-1.6	13µM*
COc1ccc(NC(=O)N2CC[C@@]3(CCCN(C(=O)c4cccc(F)c4)C3)C2)cc1	-6.4%	-3.7%	.	0.0	.
Cc1nccc(-c2ccc(-n3cnc4ccccc43)cc2)n1	?	39.3%	-5.3	-1.4	10.3µM*
COc1ccccc1C(CNC(=O)c1cc(S(=O)(=O)N2CCOCC2)ccc1C)N1CCCC1 (stereo not given)	.	.	4.5	.	6.8%
CCOC(=O)C1=C(C)NC(=S)NC1c1ccc(OC(=O)c2ccco2)cc1 (stereo not given)	-8.9%	-11.0%	3.9	5.9	19.5%
C[C@H](NS(=O)(=O)c1ccc(F)cc1)C(=O)OCC(=O)c1c(N)n(C)c(=O)n(C)c1=O	.	.	4.8	.	5.3%
SMILES	VP16 counter	RORg inh	TSHR antag	FBPA coupling cs	ELG1 repair inh
COC(Cc1n[nH]c(=S)n1-c1ccc(Cl)cc1)OC	-5.5%	?	-9.2	2.9	6.2%
COc1ccc(CC(=O)Nc2nc(C)cs2)cc1	23.6%	39.8%	-8.4	1.7	-16.4%
CCN(CC(=O)Nc1ccccc1OC)C(=O)CSCc1ccc(C)cc1	.	.	7.2	.	9.6%
O=NN(CCCl)C(=O)NC1CCCCC1	-8.5%	13.4%	.	.	.
COC(=O)c1ccc(COc2ccc3c(c2)CCC3)o1	-5.0%	35.5%	-5.5	-2.4	?
CC1CCCC(NC(=O)C2CCN(S(=O)(=O)c3cnc[nH]3)CC2)C1C (stereo not given)	2.9%	-1.4%	1.7	-0.3	-3.6%
CCCC[C@H]1C[C@@H]1[C@@H]1N(P(=O)(c2ccccc2)c2ccccc2)[C@](CO)(c2ccccc2)CC12CC2	1.4%	14.8%	.	-1.4	.
O=C(N/N=C/c1ccc([N+](=O)[O-])o1)c1cc(-c2cccc(Br)c2)nc2ccccc12	?	3.16µM*	-14.3	-0.3	?
CCCOc1ccc(/C=N/Nc2cc(N3CCOCC3)ncn2)c(O)c1	17.8µM*	?	-4.3	4.7	2.91µM*
O=C(N/N=C/c1ccco1)C1COc2ccccc2O1 (stereo not given)	12.2%	-2.3%	-5.1	2.5	?
Cc1cc(C)c(C#N)c(SCC(=O)N2CCCCC2)n1	0.6%	-36.9%	-0.8	-0.2	15.0%
CCCC1=NN(C(=O)C(=O)Nc2ccc(Br)cc2)C(O)(C(F)(F)F)C1 (stereo not given)	5.01µM*	0.794µM*	-15.1	2.4	-16.8%
Cc1c(Cl)cccc1NC(=O)C(=O)NNC(=O)c1ccccc1F	?	14.1µM*	7.1	2.7	3.3%
O=C(N/N=C/c1cn(-c2ccccc2)nc1-c1cccnc1)c1cccnc1	?	14.1µM*	-19.6	0.2	?
Nc1scc2c(C(=O)N/N=C/c3ccc(Cl)cc3)nn(-c3ccccc3)c(=O)c12	-8.6%	4.5%	-13.3	-47.8*	?
Nc1ncnc2oc(-c3ccco3)c(-c3ccco3)c12	.	10.3%[0.365 µM]	8.6	-30.8*	?
Cc1ccc(-c2cc(C(F)(F)F)n3ncc(C(=O)O)c3n2)cc1	-10.5%	5.8%	-1.7	1.1	9.2%
CC1CCCCN1S(=O)(=O)c1ccc(NC(=O)c2cccs2)cc1 (stereo not given)	-2.0%	30.4%	-1.0	0.1	?
O=c1oc2ccccc2cc1-c1nc(-c2ccccc2)no1	8.91µM*	11.2µM*	-4.2	6.8	?
Cc1cccn2cc(-c3ccc(NC(=O)Cc4ccccc4)cc3)nc12	?	5.01µM*	-5.5	1.7	3.4%
C=CCN1C(=O)C(C)(C)N(C(=O)c2cccc([N+](=O)[O-])c2)c2ccccc21	15.9%	16.5%	-22.1	-2.6	?
COc1ccc(OC)c(NC(=O)c2ccc(OCC(=O)N3CCOCC3)c(OC)c2)c1	.	.	-5.2	.	-12.9%
COc1ccc(CC(=O)NNC(=S)Nc2ccccc2)cc1Cl	3.0%	?	-26.1	1.8	7.2%
CC1CCCC(NC(=S)NC(=O)c2cncc(Br)c2)C1C (stereo not given)	5.62µM*	2.82µM*	-21.0	-0.4	-8.9%
CN(C)S(=O)(=O)c1cccc(N=C2NN=C(c3ccccc3)CS2)c1	15.8µM*	?	-11.2	-0.4	?
